Test results published in the supplement of paper PMC12067093, “Discovery and optimisation of a covalent ligand for TRIM25 and its application to targeted protein ubiquitination” (Chemical Science, 2025).
Targets with the largest changes are over-represented here; the source holds about 21,000 in all.

Compound: CC1Cc2ccccc2N1C(=O)C1CCCN(C1)C(=O)CCl (mixture of isomers) [TRIM25 ligand 11 (diastereomer mixture)]
Experiment: probe-labelled cysteine peptide fold change vs DMSO (competition) (log2 fold change); higher = less target engagement (more negative = stronger competition)
Conditions: 10 µM; THP-1; incubation time: 4 h
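Further: competitive chemoproteomic profiling in live THP-1 cells with an iodoacetamide desthiobiotin (IA-DTB) probe, comparing probe-labelled peptide intensities in compound-treated cells against DMSO-treated controls.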

UniProt O14920, sequence (O14920 whole entry, looked up): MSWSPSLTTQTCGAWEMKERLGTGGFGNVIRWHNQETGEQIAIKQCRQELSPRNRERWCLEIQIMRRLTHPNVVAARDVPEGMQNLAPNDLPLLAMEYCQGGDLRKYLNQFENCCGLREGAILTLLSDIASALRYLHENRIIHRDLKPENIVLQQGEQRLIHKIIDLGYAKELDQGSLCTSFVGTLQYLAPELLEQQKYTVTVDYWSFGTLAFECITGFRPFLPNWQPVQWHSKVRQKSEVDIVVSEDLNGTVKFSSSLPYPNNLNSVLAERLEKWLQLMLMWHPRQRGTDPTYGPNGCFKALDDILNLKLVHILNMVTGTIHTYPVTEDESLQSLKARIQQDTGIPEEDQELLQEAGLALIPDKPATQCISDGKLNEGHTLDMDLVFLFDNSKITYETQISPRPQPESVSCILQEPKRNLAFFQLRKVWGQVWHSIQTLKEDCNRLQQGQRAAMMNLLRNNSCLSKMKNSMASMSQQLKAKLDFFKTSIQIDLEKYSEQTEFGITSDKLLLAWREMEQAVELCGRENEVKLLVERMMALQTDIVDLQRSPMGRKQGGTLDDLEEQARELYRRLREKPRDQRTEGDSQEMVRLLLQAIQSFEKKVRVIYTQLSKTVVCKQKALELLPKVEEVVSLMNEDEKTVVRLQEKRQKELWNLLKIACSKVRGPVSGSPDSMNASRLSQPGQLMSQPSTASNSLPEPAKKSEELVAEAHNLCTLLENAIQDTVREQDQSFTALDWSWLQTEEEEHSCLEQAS
UniProt Q14807, sequence (Q14807 whole entry, looked up): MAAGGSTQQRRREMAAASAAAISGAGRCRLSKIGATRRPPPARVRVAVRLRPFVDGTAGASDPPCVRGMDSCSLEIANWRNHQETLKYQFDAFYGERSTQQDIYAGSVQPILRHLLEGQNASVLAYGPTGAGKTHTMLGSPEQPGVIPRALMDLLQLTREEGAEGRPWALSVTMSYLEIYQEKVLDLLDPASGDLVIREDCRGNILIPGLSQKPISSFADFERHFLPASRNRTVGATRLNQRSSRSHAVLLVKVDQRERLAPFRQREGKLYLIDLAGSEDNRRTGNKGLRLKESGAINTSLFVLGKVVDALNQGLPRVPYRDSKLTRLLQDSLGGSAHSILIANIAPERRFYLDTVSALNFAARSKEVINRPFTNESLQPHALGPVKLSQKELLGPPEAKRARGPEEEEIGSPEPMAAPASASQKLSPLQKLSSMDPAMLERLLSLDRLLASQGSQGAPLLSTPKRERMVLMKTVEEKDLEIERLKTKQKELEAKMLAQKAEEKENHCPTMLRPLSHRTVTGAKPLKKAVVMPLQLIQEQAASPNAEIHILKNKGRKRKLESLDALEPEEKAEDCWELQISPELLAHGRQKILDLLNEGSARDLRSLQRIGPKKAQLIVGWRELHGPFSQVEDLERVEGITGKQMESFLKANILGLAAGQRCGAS
UniProt P11717, sequence (P11717 whole entry, looked up): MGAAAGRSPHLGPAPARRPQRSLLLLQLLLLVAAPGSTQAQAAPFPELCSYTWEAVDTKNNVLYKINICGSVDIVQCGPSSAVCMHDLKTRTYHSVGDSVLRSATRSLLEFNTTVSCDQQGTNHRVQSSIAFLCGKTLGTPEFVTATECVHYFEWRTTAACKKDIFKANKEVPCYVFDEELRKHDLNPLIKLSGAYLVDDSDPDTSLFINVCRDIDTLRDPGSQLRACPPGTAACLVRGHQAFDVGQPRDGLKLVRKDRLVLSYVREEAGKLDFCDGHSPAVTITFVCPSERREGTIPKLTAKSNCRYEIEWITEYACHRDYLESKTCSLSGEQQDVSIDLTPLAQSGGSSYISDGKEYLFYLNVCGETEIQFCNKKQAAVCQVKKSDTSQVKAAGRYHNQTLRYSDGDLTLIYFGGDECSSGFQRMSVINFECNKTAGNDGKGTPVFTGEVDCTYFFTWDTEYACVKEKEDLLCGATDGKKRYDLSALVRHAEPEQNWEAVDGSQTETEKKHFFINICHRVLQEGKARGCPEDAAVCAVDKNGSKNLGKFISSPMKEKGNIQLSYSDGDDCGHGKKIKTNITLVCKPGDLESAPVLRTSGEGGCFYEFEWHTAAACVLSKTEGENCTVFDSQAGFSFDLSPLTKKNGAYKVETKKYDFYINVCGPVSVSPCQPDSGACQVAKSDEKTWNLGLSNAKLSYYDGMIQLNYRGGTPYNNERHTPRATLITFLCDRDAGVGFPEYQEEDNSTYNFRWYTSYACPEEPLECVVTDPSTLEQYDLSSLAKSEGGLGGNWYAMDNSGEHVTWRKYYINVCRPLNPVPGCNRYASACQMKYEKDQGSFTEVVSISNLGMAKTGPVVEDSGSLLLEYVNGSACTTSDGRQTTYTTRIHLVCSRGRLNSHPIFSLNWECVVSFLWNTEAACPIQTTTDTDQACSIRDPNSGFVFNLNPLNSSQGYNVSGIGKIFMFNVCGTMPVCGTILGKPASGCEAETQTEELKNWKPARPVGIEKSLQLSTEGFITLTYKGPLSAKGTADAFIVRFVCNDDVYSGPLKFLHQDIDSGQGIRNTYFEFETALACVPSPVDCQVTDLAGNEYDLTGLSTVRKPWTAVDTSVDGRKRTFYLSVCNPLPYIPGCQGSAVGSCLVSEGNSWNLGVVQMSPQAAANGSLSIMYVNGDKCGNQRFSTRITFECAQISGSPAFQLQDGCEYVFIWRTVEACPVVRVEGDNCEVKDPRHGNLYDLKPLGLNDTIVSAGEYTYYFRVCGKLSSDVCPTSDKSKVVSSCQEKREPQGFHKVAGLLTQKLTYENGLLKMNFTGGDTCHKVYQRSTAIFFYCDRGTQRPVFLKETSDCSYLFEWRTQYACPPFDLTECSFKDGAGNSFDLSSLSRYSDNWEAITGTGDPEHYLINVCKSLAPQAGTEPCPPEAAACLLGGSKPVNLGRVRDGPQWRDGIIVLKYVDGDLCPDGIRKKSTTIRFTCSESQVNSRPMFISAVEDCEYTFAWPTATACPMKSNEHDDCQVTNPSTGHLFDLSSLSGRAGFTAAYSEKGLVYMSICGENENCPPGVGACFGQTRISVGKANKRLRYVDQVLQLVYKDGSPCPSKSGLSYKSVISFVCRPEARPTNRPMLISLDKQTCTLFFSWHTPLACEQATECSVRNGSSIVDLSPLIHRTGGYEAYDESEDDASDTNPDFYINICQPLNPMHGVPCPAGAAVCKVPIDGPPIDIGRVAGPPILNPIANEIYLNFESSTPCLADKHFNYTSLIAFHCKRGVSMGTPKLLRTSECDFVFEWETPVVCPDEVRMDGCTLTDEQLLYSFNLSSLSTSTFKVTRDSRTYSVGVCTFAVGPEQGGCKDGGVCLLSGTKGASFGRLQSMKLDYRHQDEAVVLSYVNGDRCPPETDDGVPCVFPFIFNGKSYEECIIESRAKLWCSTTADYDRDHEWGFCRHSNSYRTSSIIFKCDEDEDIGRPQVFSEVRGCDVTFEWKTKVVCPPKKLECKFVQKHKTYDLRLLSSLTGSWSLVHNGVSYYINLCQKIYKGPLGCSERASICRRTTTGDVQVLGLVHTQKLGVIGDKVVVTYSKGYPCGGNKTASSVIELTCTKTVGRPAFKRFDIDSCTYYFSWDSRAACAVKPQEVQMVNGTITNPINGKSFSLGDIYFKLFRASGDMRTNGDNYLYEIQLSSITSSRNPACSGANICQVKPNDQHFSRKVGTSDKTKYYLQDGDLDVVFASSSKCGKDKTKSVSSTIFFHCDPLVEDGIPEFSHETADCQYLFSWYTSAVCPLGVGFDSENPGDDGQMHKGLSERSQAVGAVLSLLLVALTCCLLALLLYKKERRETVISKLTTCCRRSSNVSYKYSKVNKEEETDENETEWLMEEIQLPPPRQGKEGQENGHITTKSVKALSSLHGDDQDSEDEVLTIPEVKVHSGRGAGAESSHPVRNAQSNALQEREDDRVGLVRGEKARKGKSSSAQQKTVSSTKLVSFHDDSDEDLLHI
UniProt Q5JSJ4, sequence (Q5JSJ4 whole entry): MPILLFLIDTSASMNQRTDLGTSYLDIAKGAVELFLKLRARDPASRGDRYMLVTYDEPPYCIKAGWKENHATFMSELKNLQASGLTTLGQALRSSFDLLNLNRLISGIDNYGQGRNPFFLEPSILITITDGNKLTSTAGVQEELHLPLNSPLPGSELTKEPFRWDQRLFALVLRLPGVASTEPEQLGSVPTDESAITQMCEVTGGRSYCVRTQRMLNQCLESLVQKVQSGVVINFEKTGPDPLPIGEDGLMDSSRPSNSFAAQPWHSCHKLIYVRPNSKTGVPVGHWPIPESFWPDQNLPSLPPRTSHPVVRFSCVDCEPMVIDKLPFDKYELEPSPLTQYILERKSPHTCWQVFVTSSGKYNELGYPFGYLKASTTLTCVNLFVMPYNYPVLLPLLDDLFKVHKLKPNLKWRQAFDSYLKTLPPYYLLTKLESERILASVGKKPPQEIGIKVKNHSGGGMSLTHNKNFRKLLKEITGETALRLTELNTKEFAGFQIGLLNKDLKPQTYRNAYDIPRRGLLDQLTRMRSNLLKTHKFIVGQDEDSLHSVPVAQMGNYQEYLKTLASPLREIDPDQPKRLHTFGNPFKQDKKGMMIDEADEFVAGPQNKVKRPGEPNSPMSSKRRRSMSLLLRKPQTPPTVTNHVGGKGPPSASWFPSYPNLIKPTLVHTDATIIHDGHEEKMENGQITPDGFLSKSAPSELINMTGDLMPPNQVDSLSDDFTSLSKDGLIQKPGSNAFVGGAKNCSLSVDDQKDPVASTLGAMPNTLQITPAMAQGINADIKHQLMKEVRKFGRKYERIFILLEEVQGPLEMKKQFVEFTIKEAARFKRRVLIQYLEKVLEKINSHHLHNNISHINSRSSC

Row | Target | probe-labelled cysteine peptide fold change
1 | KDM3A_Q9Y4C1_814_PACPASTSPLNWLADLTSGNVNK (UniProt Q9Y4C1) | 0.0136
2 | LRRC8C_Q8TDW0_599_MTNLTELELVHCDLER (UniProt Q8TDW0) | 0.076
3 | KIF22_Q14807_201_VLDLLDPASGDLVIREDCR (UniProt Q14807) | -0.154
4 | INTS6L_Q5JSJ4_745_NCSLSVDDQK (UniProt Q5JSJ4) | 0.156
5 | KLHL26_Q53HC5_383_SGEGAVDACYR (UniProt Q53HC5) | 0.33
6 | IKBKB_O14920_524_EMEQAVELCGR (UniProt O14920) | 0.182
7 | ITGB2_P05107_386_VTYDSFCSNGVTHR (UniProt P05107) | 0.0533
8 | ITGB2_P05107_481_NCECQTQGR (UniProt P05107) | -0.17
9 | IRF3_Q14653_267_HVLSCLGGGLALWR (UniProt Q14653) | -0.17
10 | IARS2_Q9NSE4_819_SCQTALVEILDVIVR (UniProt Q9NSE4) | 0.153
11 | KNTC1_P50748_911_IIDLIDREQGEDCLLLLK (UniProt P50748) | 0.282
12 | IGF2R_P11717_149_TLGTPEFVTATECVHYFEWR (UniProt P11717) | -0.0703
13 | INPP5F_Q9Y2H2_725_DTLQCIAEMLQITK (UniProt Q9Y2H2) | 0.173
14 | LANCL2_Q9NS86_367_GYGICHGTAGNGYSFLSLYR (UniProt Q9NS86) | 0.0845
15 | ITSN2_Q9NZM3_1429_ENSDRLEWIQAHVQCEGLAEQLIFNSLTNCLGPR (UniProt Q9NZM3) | -0.507
16 | KIAA1958_Q8N8K9_246_PKPQTHAGPSCVGSAK (UniProt Q8N8K9) | -0.0886
